Screens: PubChem BioAssay, several laboratories
SKKanGAS inh: SKKanGAS growth inhibition. S. pyogenes SKKanGAS, kanamycin growth, BacTiter-Glo, 6 h. inhibition, % at 7.5 µM. 300,000 compounds, 1.3% hits;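 active = mean replicate score, as percent of positive control median, at least 50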;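 note: strain carries kanamycin resistance gene driven by streptokinase promoter and grows in 40 µg/ml kanamycin; loss of luminescence reflects streptokinase promoter inhibition or plain growth inhibition; 0% = median of DMSO wells and 100% = positive control at its reference dose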
tim10-1 inh: growth inhibitors of tim10-1 mutant yeast | inhibition, % at 20 µM | S. cerevisiae tim10-1 ts strain growth, BacTiter-Glo, 24 h | 330,000 compounds, 2.2% hits;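 active = inhibition of at least 40%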;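 note: mutant grown at 25 °C; 0% = DMSO wells with yeast and 100% = wells holding no yeast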
V-ATPase pHluor: alters yeast V-ATPase proton transport; S. cerevisiae, pHLuorin cytosolic pH fluorescence; response, % at 10 µM; 350,000 compounds, 0.37% hits; AID 504577; in the data active = response mostly above about 7.3%, no sharp cut-off; inactive = mostly below about 5.4%; note: actives read high
TIM10 inh: inhibits growth of TIM10 yeast strain; S. cerevisiae TIM10 strain growth, BacTiter-Glo luminescence, 24 h; inhibition, % at 10 µM; 330,000 compounds, 1.4% hits;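 active = inhibition of 40% or more at the single tested concentration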;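 note: wild-type TIM10 isogenic control strain grown at permissive 25 °C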
PfHsp90 set2: inhibits growth of yeast expressing Plasmodium falciparum Hsp90; S. cerevisiae expressing PfHsp90, BacTiter-Glo ATP, 48 h; yeast lacking PDR1 and PDR3 efflux regulators; inhibition, % at 9.4 µM; 310,000 compounds, 0.32% hits; AID 504621;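 active = every replicate shows inhibition above about 80%, whatever the replicate mean, limit read from the data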;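 note: 0% = DMSO neutral controls and 100% = 20 µM radicicol positive controls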
tim23-1 inh: growth inhibitors of tim23-1 mutant yeast | S. cerevisiae tim23-1 growth, BacTiter-Glo luminescence, 24 h | 330,000 compounds, 1.3% hits | AID 463212 | inhibition, % at 20 µM;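 active = growth inhibition of the mutant yeast at or above 50%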;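 note: temperature-sensitive mutant grown at 25 °C; plate controls were DMSO-treated mutant yeast for no effect and medium wells lacking yeast for full effect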
An asterisk follows results filed as active; . = not tested or not shown. Shown are actives, neighbours in structure and some others; about 4.6% of the full set was active somewhere.

SMILES	SKKanGAS inh	tim10-1 inh	V-ATPase pHluor	TIM10 inh	PfHsp90 set2	tim23-1 inh
Cc1ccc(C(=O)OCN2C(=O)c3ccccc3C2=O)o1	-6	10	2	0	1	11
Cc1[nH][nH]c(=O)c1C(c1c(C)[nH][nH]c1=O)c1cn(Cc2ccc(Cl)c(Cl)c2)c2ccccc12	69*	.	0	.	8	.
C[C@H]1[C@H](C)CC[C@]2(C(=O)O)CC[C@]3(C)C(=CC[C@@H]4[C@@]5(C)CC[C@H](O)C(C)(C)[C@@H]5CC[C@]43C)[C@H]12	107*	-11	0	-4	10	-10
O=C(Nc1ccc(Cl)c(Cl)c1)C1CC(=O)N(c2ccc(Br)cc2)C1 (stereo not drawn)	54*	26	2	29	-36	46
Cc1cccc(O)c1C	.	8	-1	9	-6	-2
COc1cc(/C=C/C(=O)c2ccc(NS(=O)(=O)c3ccc(C)cc3)cc2)cc(OC)c1O	43	.	113*	.	-9	.
CC(C)C(=O)NC(c1cccc([N+](=O)[O-])c1)c1ccc2cccnc2c1O (stereo not drawn)	24	10	1	3	119*	38
S=c1[nH]nc(Cn2cnc3ccccc32)n1-c1ccccc1	2	14	1	2	-1	-10
CCCN1CCN(CC(=O)Nc2nncs2)CC1	-3	-7	1	-9	5	13
O=C1Nc2ccc(Br)cc2/C1=C/C(=O)c1ccccc1	.	.	-3	.	106*	.
C=CCc1cccc(/C=N/NC(=O)C(C)Nc2cccc(C)c2)c1O (stereo not drawn)	60*	25	-4	29	12	9
COc1ccc(C(=O)Nc2cc(OC)cc(OC)c2)cc1	4	17	2	18	-4	32
CCc1ccc2c(CN3CCN(S(=O)(=O)c4ccccc4F)CC3)cc(=O)oc2c1	.	18	-1	24	-16	37
O=C(/C=C/c1ccccc1Cl)N(c1ccccn1)C1CCCCC1	2	14	1	13	13	45
OCCn1c(-c2ccc(F)cc2)csc1=Nc1ccccc1	1	18	1	0	8	34
Fc1ccc2nc(Nc3nc4cc5c(cc4s3)OCO5)sc2c1	60*	5	-7	25	-4	13
CCCSC(=S)c1c(C)[nH]n(-c2ccccc2)c1=O	89*	14	-3	17	-58	14
Cc1ccc(S(=O)(=O)NCCCN2CCOCC2)c(C)c1	-5	-13	0	-20	-5	4
O=C(/C=C/c1ccccc1)NCCc1ccccc1	100*	-22	-2	-11	-2	15
CN1CCN(C(=O)CCCN2C(=O)/C(=C/c3ccccc3)SC2=S)CC1	2	8	-2	26	-9	29
COc1ccc(CC(=O)NC(=S)Nc2cccc(CO)c2)cc1	3	13	1	12	.	24
COc1cc2cnc(-c3ccccc3)c(C(=O)c3ccc(OCc4ccccc4)cc3)c2cc1OC	.	20	1	11	-16	31
CCCOCc1ccc(O)c2ncccc12	82*	6	6	7	-8	20
NC(=S)N=Nc1c(O)n(Cc2ccc(Br)cc2)c2ccccc12	61*	7	-4	-7	20	-13
CC(=O)c1ccsc1-c1c(C)cc2oc(=O)cc(-c3ccccc3)c2c1C	.	9	5	-5	-31	33
SMILES	SKKanGAS inh	tim10-1 inh	V-ATPase pHluor	TIM10 inh	PfHsp90 set2	tim23-1 inh
Oc1ccc(NCc2ccccc2OCc2ccccc2)cc1	14	7	-2	23	-16	32
Cc1noc(C)c1NC(=O)N(C)C[C@H]1Oc2ccc(NC(=O)Cn3cnnn3)cc2C(=O)N([C@H](C)CO)C[C@@H]1C	.	-6	0	-2	-20	-7
O=C(NC1=NCCS1)c1cc(-c2ccccc2)nn1-c1ccccc1	51*	18	0	23	.	-7
CCCCN(C(=O)CC1CCCC1)c1c(N)n(Cc2ccccc2)c(=O)[nH]c1=O	.	.	2	.	.	.
Nc1nc(-c2ccccn2)nc(N)c1Cc1ccc(Cl)cc1Cl	114*	-7	11*	-9	16	15
COC(=O)c1cc(C(=O)Cc2ccccc2)c[nH]1	-1	-3	.	-2	.	10
O=C(CS(=O)(=O)Cc1ccccc1)NCc1ccccc1Cl	15	16	2	9	-17	15
Cc1nnc(NC(=O)c2cccc(F)c2)s1	3	2	-2	6	8	6
Cc1nc2ccccc2n1C1CCN(C(=O)Nc2ccccc2)CC1	2	5	0	-8	-14	-10
CC1=Nn2c(nnc2-c2ccccc2F)SC1	-7	9	15*	6	2	-13
Cc1nn(Cc2ccc(Cl)cc2Cl)c(C)c1NC(=O)NC12CC3CC(CC(C3)C1)C2	51*	35	6	38	13	35
COc1cccc(OC)c1C(=O)Nc1cc(C)nn1-c1nc2ccccc2[nH]1	51*	17	7	19	4	34
CCOc1ccccc1Nc1nc2ccccc2n1C(C)C	17	9	-2	-6	18	4
CN(Cc1cccc2cnccc12)C(=O)c1cc(COc2ccc(F)cc2F)on1	-26	11	-2	-12	25	35
COCCN(Cc1ccccc1)C(=O)C1CCN(C(=O)Nc2ccccc2)CC1	.	3	-1	2	-3	5
CC(C)N(Cc1ccccc1)C(=O)C1CCCN(c2ncnc3c2nc2n3CCCCC2)C1 (stereo not drawn)	-7	31	0	10	19	25
CCC(CC)NC(=O)c1oc2ccccc2c1COc1ccccc1	52*	28	3	2	19	18
CC(C)=CCC12Oc3cc(O)ccc3C1(O)Oc1cc(O)c([C@H]3C=C(C)CC(c4ccc(O)cc4O)[C@H]3C(=O)c3ccc(O)cc3O)c(O)c1C2=O (stereo partly drawn)	111*	25	.	1	.	23
S=C1SC2(CCCCCC2)NC2=C1CCCCC2	.	.	0	.	.	.
CCCc1nc2ccccc2c(=O)n1/N=C/c1ccccc1O	9	18	-2	21	-15	37
CC(C)C[C@H](NC(=O)c1[nH]cnc1C(=O)N[C@H](C)c1ccccc1)C(=O)OCc1ccccc1	73*	12	5	-2	-7	12
O=C(c1ccco1)N1CCN=C1SCc1cccnc1	0	12	0	3	-5	5
CCc1ccc2oc(C(=O)NCC(c3ccc(OC)cc3)N3CCCCC3)c(C)c2c1 (stereo not drawn)	-5	10	-1	35	-8	26
